PubChem BioAssay (NCATS)
Records with an inconclusive call do not appear. Entries that show only a call come without a potency. Calls of active or inactive are those of the source. Calls follow the shape of the dose curve; as a rule, active = well fitted curve in the direction sought with a large enough effect; inconclusive = small, poorly fitted or top-dose-only effect, or another doubt; inactive = no such curve, though single readings can be large; an effect the other way counts as inactive or inconclusive.

Tested on: not listed separately
Test: Quantitative high throughput screen for delayed death inhibitors of the malarial parasite plastid, 48 hour incubation (AID 488752); also: nearly all actives have a fitted effect of over 65% in size; also: potency is read from the fitted curve at half-maximal effect
Settings: Plasmodium falciparum growth; series mostly up to 28.7 µM
Summary of the method: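 Erythrocytes infected with firefly luciferase-expressing P. falciparum (2% hematocrit, 0.1% parasitemia) cultured with compound for 48 h at 37 C, 5% CO2, in RPMI 1640/0.5% Albumax. Growth inhibition read as loss of luminescence.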

Structure (SMILES)	Potency
CC(C)[C@@]1(NC(=O)[C@@H]2C[C@@H]3c4cccc5[nH]cc(c45)C[C@H]3N(C)C2)O[C@@]2(O)C3CCCN3C(=O)[C@H](Cc3ccccc3)N2C1=O (stereo partly specified)	1.65 µM (active)
C[C@]12CC[C@H](O)CC1=CCC1C2CC[C@]2(C)C(=O)CC[C@@H]12 (stereo partly specified)	inactive
CCCN1CCc2cccc3c2C1Cc1ccc(O)c(O)c1-3 (stereo unspecified)	1.85 µM (active)

Molecular target: Transient receptor potential cation channel subfamily V member 1 (Homo sapiens) (UniProt Q8NER1)
Test: HTS Assay for Compounds that Act as Enhancers of the Vanilloid Receptor 1 (AID 488979)
Settings: TRPV1-expressing cells, enhancer of channel activity; series mostly up to 41.7 µM
Summary of the method: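 Calcium influx kinetics via Fluo-8 (480/520 nm) in TRPV1-expressing cells, 2000/well cultured overnight at 35.5C. Compound-alone read 3 min (agonist phase), followed by EC20 capsaicin challenge for 2 min (enhancer phase).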

Transient receptor potential cation channel subfamily V member 1 (Homo sapiens), sequence (Q8NER1 whole entry, looked up): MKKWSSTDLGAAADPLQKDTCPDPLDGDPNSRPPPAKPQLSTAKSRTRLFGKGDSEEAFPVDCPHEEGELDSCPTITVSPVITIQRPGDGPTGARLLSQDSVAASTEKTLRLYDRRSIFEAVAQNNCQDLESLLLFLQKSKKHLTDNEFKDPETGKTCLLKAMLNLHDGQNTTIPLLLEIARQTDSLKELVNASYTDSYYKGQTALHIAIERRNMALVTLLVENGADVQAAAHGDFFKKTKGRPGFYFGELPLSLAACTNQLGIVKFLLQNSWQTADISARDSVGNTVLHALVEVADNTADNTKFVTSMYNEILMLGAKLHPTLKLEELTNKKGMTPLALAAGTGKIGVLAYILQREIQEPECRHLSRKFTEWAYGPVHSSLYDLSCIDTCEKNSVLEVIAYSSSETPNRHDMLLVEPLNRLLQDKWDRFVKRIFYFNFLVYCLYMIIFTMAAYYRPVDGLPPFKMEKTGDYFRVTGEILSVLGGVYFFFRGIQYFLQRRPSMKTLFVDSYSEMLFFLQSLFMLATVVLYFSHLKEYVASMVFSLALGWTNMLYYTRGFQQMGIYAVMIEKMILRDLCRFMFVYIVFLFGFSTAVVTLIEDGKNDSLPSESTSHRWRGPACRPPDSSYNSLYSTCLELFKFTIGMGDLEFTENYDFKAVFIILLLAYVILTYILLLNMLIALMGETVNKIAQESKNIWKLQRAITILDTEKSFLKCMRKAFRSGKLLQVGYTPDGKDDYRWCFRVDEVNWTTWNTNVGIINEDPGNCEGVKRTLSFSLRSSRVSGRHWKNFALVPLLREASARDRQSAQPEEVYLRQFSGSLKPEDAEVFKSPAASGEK

Structure (SMILES)	outcome
CC(C)[C@@]1(NC(=O)[C@@H]2C[C@@H]3c4cccc5[nH]cc(c45)C[C@H]3N(C)C2)O[C@@]2(O)C3CCCN3C(=O)[C@H](Cc3ccccc3)N2C1=O (stereo partly specified)	inactive
C[C@]12CC[C@H](O)CC1=CCC1C2CC[C@]2(C)C(=O)CC[C@@H]12 (stereo partly specified)	inactive
CCCN1CCc2cccc3c2C1Cc1ccc(O)c(O)c1-3 (stereo unspecified)	inactive
